# In the supplement of paper PMC8728848:
# This is one part of a sample in which the strongest signals are shown more often than they occur.
# B1: Erv41-EDTA (Saccharomyces cerevisiae), Q04651 (protein)
# chain: MKFLVNVALVFMVVYISYIYAAAPEHHHHHHDYDIPTTENLYFQGAMGYIDQQYVVDSQVRDTVQINMDIYVNTKCDWLQINVRDQTMDRKLVLEELQLEEMPFFIPYDTKVNDINEIITPELDEILGEAIPAEFREKLDTRSFFDESDPNKAHLPEFNGCHVFGSIPVNRVSGELQITAKSLGYVASRKAPLEELKFNHVINEFSFGDFYPYIDNPLDNTAQFNQDEPLTTYVYYTSVVPTLFKKLGAEVDTNQYSVNDYRYLYKDVAAKGDKMPGIFFKYNFEPLSIVVSDVRL
# Assays:
# Experiment in all cases: glycan array binding signal (z-score within array); higher = stronger binding
# Details in all cases: glycan notation: IUPAC condensed, linker removed
# [1] = target: Fuc(a1-2)Gal(b1-3)GlcNAc(b1-2)Man(a1-3)[Fuc(a1-2)Gal(b1-3)GlcNAc(b1-2)Man(a1-6)]Man(b1-4)GlcNAc(b1-4)GlcNAc
# How it was run: (§1)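 The Consortium for Functional Glycomics database supplied 3228 glycan arrays, of which those lacking an available protein sequence were dropped. The binding signal, a within-array Z-score, was averaged across arrays of the same protein sequence and across linkers. Negative scores can be read as non-binding.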
# [2] = target: Fuc(a1-2)Gal(b1-3)GlcNAc(b1-3)[Fuc(a1-2)Gal(b1-3)GlcNAc(b1-6)]GalNAc
# How it was run: as §1
# [3] = target: Fuc(a1-2)Gal(b1-4)GlcNAc(b1-3)Gal(b1-4)GlcNAc
# How it was run: as §1
# [4] = target: Fuc(a1-2)Gal(b1-4)GlcNAc6S
# How it was run: as §1
# [5] = target: Fuc(a1-2)Gal3S(b1-4)GlcNAc
# How it was run: as §1
# [6] = target: Fuc(a1-2)[Gal(a1-3)]Gal(b1-3)GalNAc(b1-3)Gal(a1-4)Gal(b1-4)Glc
# How it was run: as §1
# [7] = target: Fuc(a1-2)[Gal(a1-3)]Gal(b1-3)GlcNAc(b1-2)Man(a1-3)[Fuc(a1-2)[Gal(a1-3)]Gal(b1-3)GlcNAc(b1-2)Man(a1-6)]Man(b1-4)GlcNAc(b1-4)[Fuc(a1-6)]GlcNAc
# How it was run: as §1
# [8] = target: Fuc(a1-2)[GalNAc(a1-3)]Gal(b1-4)GlcNAc(b1-3)Gal(b1-4)GlcNAc(b1-3)Gal(b1-4)GlcNAc
# How it was run: as §1
# [9] = target: Fuc(a1-3)[Gal3S(b1-4)]Glc
# How it was run: as §1
# [10] = target: Gal(a1-3)Gal(b1-3)[Fuc(a1-4)]GlcNAc(b1-2)Man(a1-3)[Gal(a1-3)Gal(b1-3)[Fuc(a1-4)]GlcNAc(b1-2)Man(a1-6)]Man(b1-4)GlcNAc(b1-4)GlcNAc
# How it was run: as §1
# [11] = target: Gal(a1-3)Gal(b1-4)[Fuc(a1-3)]GlcNAc
# How it was run: as §1
# [12] = target: Gal(a1-3)Gal(b1-4)[Fuc(a1-3)]GlcNAc(b1-2)Man(a1-3)[Gal(a1-3)Gal(b1-4)[Fuc(a1-3)]GlcNAc(b1-2)Man(a1-6)]Man(b1-4)GlcNAc(b1-4)GlcNAc
# How it was run: as §1
# [13] = target: Gal(b1-3)GalNAc(b1-3)Gal(a1-4)Gal(b1-4)Glc
# How it was run: as §1
# [14] = target: Gal(b1-3)GlcNAc(b1-3)Gal(b1-4)GlcNAc(b1-3)Gal(b1-4)GlcNAc(b1-2)[Gal(b1-3)GlcNAc(b1-3)Gal(b1-4)GlcNAc(b1-3)Gal(b1-4)GlcNAc(b1-6)]Man(a1-6)[Gal(b1-3)GlcNAc(b1-3)Gal(b1-4)GlcNAc(b1-3)Gal(b1-4)GlcNAc(b1-2)Man(a1-3)]Man(b1-4)GlcNAc(b1-4)[Fuc(a1-6)]GlcNAc
# How it was run: as §1
# [15] = target: Gal(b1-4)GlcNAc(b1-2)Man(a1-6)Man(b1-4)GlcNAc(b1-4)GlcNAc
# How it was run: as §1
# [16] = target: Gal(b1-4)GlcNAc(b1-3)Gal(b1-4)GlcNAc(b1-3)Gal(b1-4)GlcNAc(b1-2)Man(a1-3)[Gal(b1-4)GlcNAc(b1-3)Gal(b1-4)GlcNAc(b1-3)Gal(b1-4)GlcNAc(b1-2)Man(a1-6)]Man(b1-4)GlcNAc(b1-4)[Fuc(a1-6)]GlcNAc
# How it was run: as §1
# [17] = target: Gal(b1-4)GlcNAc(b1-3)Gal(b1-4)GlcNAc(b1-3)Gal(b1-4)GlcNAc(b1-2)[Gal(b1-4)GlcNAc(b1-3)Gal(b1-4)GlcNAc(b1-3)Gal(b1-4)GlcNAc(b1-6)]Man(a1-6)[Gal(b1-4)GlcNAc(b1-3)Gal(b1-4)GlcNAc(b1-3)Gal(b1-4)GlcNAc(b1-2)Man(a1-3)]Man(b1-4)GlcNAc(b1-4)[Fuc(a1-6)]GlcNAc
# How it was run: as §1
# [18] = target: Gal(b1-4)GlcNAc(b1-3)Gal(b1-4)GlcNAc(b1-3)Gal(b1-4)GlcNAc(b1-3)Gal(b1-4)GlcNAc(b1-2)Man(a1-3)[Gal(b1-4)GlcNAc(b1-3)Gal(b1-4)GlcNAc(b1-3)Gal(b1-4)GlcNAc(b1-3)Gal(b1-4)GlcNAc(b1-2)Man(a1-6)]Man(b1-4)GlcNAc(b1-4)[Fuc(a1-6)]GlcNAc
# How it was run: as §1
# [19] = target: Gal(b1-4)GlcNAc(b1-3)Gal(b1-4)GlcNAc(b1-3)Gal(b1-4)GlcNAc(b1-3)Gal(b1-4)GlcNAc(b1-2)[Gal(b1-4)GlcNAc(b1-3)Gal(b1-4)GlcNAc(b1-3)Gal(b1-4)GlcNAc(b1-3)Gal(b1-4)GlcNAc(b1-6)]Man(a1-6)[Gal(b1-4)GlcNAc(b1-3)Gal(b1-4)GlcNAc(b1-3)Gal(b1-4)GlcNAc(b1-3)Gal(b1-4)GlcNAc(b1-2)Man(a1-3)]Man(b1-4)GlcNAc(b1-4)[Fuc(a1-6)]GlcNAc
# How it was run: as §1
# [20] = target: Gal(b1-4)GlcNAc(b1-3)Gal(b1-4)GlcNAc(b1-3)Gal(b1-4)GlcNAc(b1-3)Gal(b1-4)GlcNAc(b1-3)Gal(b1-4)GlcNAc(b1-2)Man(a1-3)[Gal(b1-4)GlcNAc(b1-3)Gal(b1-4)GlcNAc(b1-3)Gal(b1-4)GlcNAc(b1-3)Gal(b1-4)GlcNAc(b1-3)Gal(b1-4)GlcNAc(b1-2)Man(a1-6)]Man(b1-4)GlcNAc(b1-4)[Fuc(a1-6)]GlcNAc
# How it was run: as §1
# [21] = target: Gal(b1-4)GlcNAc(b1-3)Gal(b1-4)GlcNAc(b1-3)[Gal(b1-4)GlcNAc(b1-3)Gal(b1-4)GlcNAc(b1-6)]GalNAc
# How it was run: as §1
# [22] = target: Gal(b1-4)GlcNAc(b1-6)GalNAc
# How it was run: as §1
# [23] = target: Gal3S(b1-3)GalNAc
# How it was run: as §1
# [24] = target: Gal6S(b1-4)GlcNAc6S
# How it was run: as §1
# [25] = target: GalNAc(b1-4)GlcNAc(b1-3)GalNAc(b1-4)GlcNAc
# How it was run: as §1
# [26] = target: GlcA(b1-3)GlcNAc
# How it was run: as §1
binder,measurement,setting,value
B1,glycan array binding signal (z-score),[1],0.618
same,glycan array binding signal (z-score),[2],2.18
same,glycan array binding signal (z-score),[3],-0.317
same,glycan array binding signal (z-score),[4],0.642
same,glycan array binding signal (z-score),[5],-0.093
same,glycan array binding signal (z-score),[6],-0.396
same,glycan array binding signal (z-score),[7],0.605
same,glycan array binding signal (z-score),[8],0.784
same,glycan array binding signal (z-score),[9],-0.042
same,glycan array binding signal (z-score),[10],-0.414
same,glycan array binding signal (z-score),[11],-0.74
same,glycan array binding signal (z-score),[12],2.1
same,glycan array binding signal (z-score),[13],1.08
same,glycan array binding signal (z-score),[14],1.31
same,glycan array binding signal (z-score),[15],-0.604
same,glycan array binding signal (z-score),[16],1.64
same,glycan array binding signal (z-score),[17],2.65
same,glycan array binding signal (z-score),[18],2.2
same,glycan array binding signal (z-score),[19],2.63
same,glycan array binding signal (z-score),[20],3.41
same,glycan array binding signal (z-score),[21],1.32
same,glycan array binding signal (z-score),[22],1.98
same,glycan array binding signal (z-score),[23],0.809
same,glycan array binding signal (z-score),[24],-0.128
same,glycan array binding signal (z-score),[25],-0.339
same,glycan array binding signal (z-score),[26],-0.217
